Compounds with a hit are over-represented: about 2.9% of the library has one in this group of screens.
TSG101-PTAP inh – qHTS Assay for Iinhibitors of HIV-1 Budding by Blocking the Interaction of PTAP/TSG101 | 340,000 tested, under 10 active | Fluorescence polarization, FITC-PTAP peptide / Tsg101 binding | Tumor susceptibility gene 101 protein (Homo sapiens), Q99816 | Potency, µM (highest dose often 115 µM), hits mostly inhibitors | AID 493005, 2010; active = well fitted inhibition curve with a large enough effect in the main read-out, with a control signal flat, not every such curve was filed as active; inconclusive = small, poorly fitted or top-dose-only effect, or effect the other way, or a change in a side signal; inactive = no such curve, though single readings can be large or run the other way
Target sequence (Q99816 whole entry, looked up): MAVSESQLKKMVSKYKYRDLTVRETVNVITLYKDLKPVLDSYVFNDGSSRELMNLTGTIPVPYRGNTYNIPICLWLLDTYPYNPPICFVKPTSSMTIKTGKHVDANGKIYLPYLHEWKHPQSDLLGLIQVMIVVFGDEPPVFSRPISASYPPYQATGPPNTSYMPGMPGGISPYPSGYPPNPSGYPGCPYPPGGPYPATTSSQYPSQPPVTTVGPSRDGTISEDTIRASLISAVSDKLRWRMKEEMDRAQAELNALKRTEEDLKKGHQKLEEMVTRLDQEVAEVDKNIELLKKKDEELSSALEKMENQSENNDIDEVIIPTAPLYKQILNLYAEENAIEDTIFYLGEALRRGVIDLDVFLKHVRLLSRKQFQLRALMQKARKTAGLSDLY
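Fluorescence polarization binding of Tsg101 binding domain (10 uM final) to FITC-labeled PTAP peptide (50 nM final) in HEPES pH 7.5 buffer with NaCl, Tween 20, EDTA, TCEP. Compounds added before peptide; binding 20 min at RT.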
Rango dissoc inh – qHTS Assay for Inhibitors of RanGTP induced Rango (Ran-regulated importin-beta cargo) - Importin beta complex dissociation. Potency, µM (doses to about 46.1 µM). 340,000 compounds, 0.071% hits. Biochemical FRET Rango-importin beta, RanGTP-induced dissociation. Snurportin-1 (Homo sapiens) + GTP-binding nuclear protein Ran (Homo sapiens) + Importin …. AID 540253, 2011; also: nearly all actives have a fitted effect of over 45% in size
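Recombinant Rango FRET biosensor (EYFP–snurportin 1 IBB–cerulean CFP10) at 0.1 uM premixed with 0.25 uM importin beta in PBS, 1 mM DTT, 0.02% Tween-20, 0.1% BSA. Compound added 5 min; RanGTP-RCC1 (0.6 uM Ran, 2 mM GTP, 0.2 uM RCC1) then triggers release, read at 45 min.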
DRD3 agonist – qHTS of D3 Dopamine Receptor Agonist: qHTS; D3R DiscoveRx beta-arrestin cells, luminescence, 90 min; max activation, %; 410,000 compounds, 0.58% hits; AID 652048, 2013; in the data active = max activation above about 30%
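Agonist-mode cell screen: cells plated at 1500/well and incubated overnight at 37 °C, then exposed to library compounds for 90 min at 37 °C. Detection reagent was added for 30–60 min at room temperature, and luminescence was read.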
Mm-Cpn inhibitor – Inhibitors of TCP-1 ring complex (TRiC) of Methanococcus maripaludis (MmCpn): qHTS; Chaperonin Mm-Cpn (Methanococcus maripaludis); purified Mm-Cpn ATPase, ADP Transcreener TR-FRET; Potency, µM (series often up to 76.9 µM), actives largely listed as inhibitors; 330,000 compounds, 0.031% hits; AID 504842, 2011; active = well fitted inhibition curve with a large enough effect; inconclusive = small, poorly fitted or top-dose-only effect; also: nearly all actives have a fitted effect of over 80% in size
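Compound-treated chaperonin, 25 nM final, turns over 10 uM ATP at 37°C for 30 min following a 10 min preincubation; ADP generated competes with ADP-d2 for Eu-cryptate antibody, lowering FRET.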
Rango-impB inh – qHTS Assay for Inhibitors of Rango (Ran-regulated importin-beta cargo) - Importin beta complex formation; Rango CFP/YFP FRET sensor + importin beta, 45 min; Potency, µM (doses to about 92.2 µM); 340,000 compounds, 0.031% hits; also: nearly all actives have a fitted effect of over 15% in size
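Inhibition scored from the CFP 486 nm/YFP 530 nm FRET ratio 45 min after adding 0.125 microM importin beta to 50 nM Rango biosensor preincubated 5 min with compound (room temperature, PBS with DTT, Tween-20, BSA). No-importin wells as positive control.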
D3 antag – qHTS of D3 Dopamine Receptor Antagonist: qHTS | D(3) dopamine receptor (Homo sapiens), P35462 | D3R cells, DiscoveRx beta-arrestin luminescence, antagonist mode; active compounds read low | max response, negative = inhibition, % | 360,000 compounds, 2.5% hits | AID 652054, 2013; in the data active = max response below about -50%; inconclusive = no clear call, values can overlap the other calls
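Cells plated overnight at 1500 cells/well, then exposed to library compounds with dopamine controls for 90 minutes at 37 degrees C. DiscoveRx reagent added for 30–60 minutes at room temperature; luminescence read, quantitative HTS format.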
Large screens that a line does not name were inactive; ! = repeats disagree. Unless noted, calls follow the shape of the full dose curve.

O=C1c2ccccc2NC(c2cccc(F)c2)N1Cc1ccco1 (stereo not given)	D3 antag -61
O=C(COc1cccc2cccnc12)Nc1ccccc1	none
O=C(CCCCn1c(=O)c2ccccc2n(Cc2ccccc2Cl)c1=O)NCCc1ccccc1	none (no result: TSG101-PTAP inh, Rango dissoc inh, Mm-Cpn inhibitor, Rango-impB inh, D3 antag)
O=C(c1ccccc1)c1coc2ccc(O)c(Cl)c12	D3 antag -52 (no result: TSG101-PTAP inh)
COc1ccc(-c2ccoc2)cc1[C@H]1[C@H]2C=CC[C@@H](C)[C@@H]2C(=O)N1Cc1ccccc1	D3 antag -56.1
Cc1ccccc1Cn1c(=O)n(CC2CCC(C(=O)N3CCC(C)CC3)CC2)c(=O)c2sccc21 (stereo not given)	none (no result: TSG101-PTAP inh, Rango dissoc inh, Mm-Cpn inhibitor, Rango-impB inh, D3 antag)
CCN1CCCC1CNc1ccc(S(C)(=O)=O)cc1[N+](=O)[O-] (stereo not given)	D3 antag -54
COc1cccc(CN(CC(=O)NCc2ccc(F)cc2)C(=O)c2ccco2)c1	none
CCn1ccc2cc(S(=O)(=O)N3CCC(C(=O)NCc4cccc(C)c4)CC3)ccc21	none (no result: TSG101-PTAP inh, Rango dissoc inh, Mm-Cpn inhibitor, Rango-impB inh, D3 antag)
Cc1ccc(NC(=O)c2oc3ccc(S(=O)(=O)N4CCC5(CC4)OCCO5)cc3c2C)c(C)c1	none (no result: TSG101-PTAP inh, Rango dissoc inh, Mm-Cpn inhibitor, Rango-impB inh, D3 antag)
CCC(C(=O)NCc1ccco1)n1nc(C)c2c(C)n(-c3ccccc3)nc2c1=O (stereo not given)	none
CNc1cc(C)c(C#N)c2nc3ccccc3n12	Rango-impB inh inconclusive
Cc1cc(C)c(NC(=O)CSc2nc(C)cc(C)c2C#N)c(C)c1	none (no result: TSG101-PTAP inh, Rango dissoc inh, Mm-Cpn inhibitor, Rango-impB inh, D3 antag)
CC1CCCN(C(=O)c2cccc(S(=O)(=O)NCc3ccccc3)c2)C1 (stereo not given)	D3 antag -54 (no result: TSG101-PTAP inh, Rango dissoc inh, Mm-Cpn inhibitor, Rango-impB inh)
Nc1c(C(=O)c2ccccc2)sc2c1c(=O)[nH]c(=O)n2-c1ccccc1	D3 antag -52.8
CSc1ncnc2c1ncn2CCCN1CCN(Cc2cccc3ccccc23)CC1	D3 antag -60 (no result: TSG101-PTAP inh, Rango dissoc inh, Mm-Cpn inhibitor, Rango-impB inh)
COC(=O)c1cc(COc2ccc3oc(C)c(C(=O)OC)c3c2)c(C)o1	DRD3 agonist 76.0
COc1ccc(CCC(C)NCc2ccc(C(F)(F)F)cc2)cc1 (stereo not given)	D3 antag inconclusive
COc1ccc(NC(=O)Cn2c(=O)n(Cc3nc(-c4ccccc4)no3)c(=O)c3cc4c(cc32)OCO4)c(OC)c1	none (no result: TSG101-PTAP inh, Rango dissoc inh, Mm-Cpn inhibitor, Rango-impB inh, D3 antag)
C=CCn1c(=O)/c(=C/c2cc(OC)c(OC)c(OC)c2)s/c1=C(/C#N)c1nc2ccccc2n1C	TSG101-PTAP inh inconclusive, Rango dissoc inh inconclusive, Rango-impB inh inconclusive, D3 antag -51
CCCOc1cccc(C2c3c(oc4ccc(F)cc4c3=O)C(=O)N2c2nc(C)c(C(C)=O)s2)c1 (stereo not given)	none (no result: TSG101-PTAP inh, Rango dissoc inh, Mm-Cpn inhibitor, Rango-impB inh, D3 antag)
CCC(=O)O[C@H]1CC[C@H]2[C@@H]3CCc4cc(O)ccc4[C@H]3CC[C@]12C	none (no result: TSG101-PTAP inh, Rango dissoc inh, Mm-Cpn inhibitor, Rango-impB inh, D3 antag)
CCS(=O)(=O)c1nc(S(=O)(=O)c2ccc(Cl)cc2)c(N2CCN(C)CC2)s1	D3 antag -75
CCC(=O)Nc1cc(C(F)(F)F)ccc1N1CCOCC1	none
Cc1cc(C(C)(C)C)ccc1OCCN1CCCC1	D3 antag -64.3
C/C=C(\C)CN1CCN(c2ccc(C)cc2)CC1	D3 antag -79
Cc1ccc(C2(C)NC(=O)N(CC(=O)N3CCN(S(=O)(=O)c4cccs4)CC3)C2=O)cc1 (stereo not given)	D3 antag -53
CC(C)C[C@H]1CN=C(Nc2ccccc2)N1CCCC1CCCCC1	none
Cc1ccccc1NC(=O)Cn1c(=O)n(CCC(=O)N2CCc3ccccc3C2)c(=O)c2ccccc21	none (no result: TSG101-PTAP inh, Rango dissoc inh, Mm-Cpn inhibitor, Rango-impB inh, D3 antag)
CN(C)c1ccc(N=Nc2ccccc2Br)cc1	none
CC[C@]12c3[nH]c4cc(-c5ccco5)ccc4c3CCN1C(=O)[C@@H](CC(=O)NCCCOC)C[C@@H]2C(=O)N1CCN(C(=O)c2ccco2)CC1	Rango dissoc inh inconclusive, DRD3 agonist 43, Rango-impB inh inconclusive
Cc1ccc(OCCCCN(C)Cc2ccccc2)c(Br)c1	D3 antag -55
O=C1c2ccc3c4c(ccc(c24)C(=O)N1c1cccc(O)c1)C(=O)N(c1cccc(O)c1)C3=O	Rango dissoc inh inconclusive, D3 antag -82
Cc1ccc(-n2c(C)c3c(C)nnc(C)c3c2C)cc1C	Rango-impB inh inconclusive, D3 antag -58
Cc1ccc(NC(=O)Cn2cc(S(=O)(=O)NC(C)C)c(S(=O)(=O)NC(C)C)c2)cc1Cl	none (no result: TSG101-PTAP inh, Rango dissoc inh, Mm-Cpn inhibitor, Rango-impB inh, D3 antag)
Cc1cc(Br)ccc1OCCCCN1CCCCC1	D3 antag -50.9
Cc1ccc(S(=O)(=O)NC2=C(N3CCN(c4ccccc4F)CC3)C(=O)c3ccccc3C2=O)cc1	D3 antag -67.3!
Cc1c(C(=O)N2CCN(c3ccccn3)CC2)oc2c(F)cccc12	DRD3 agonist 60
COc1cccc(NC(=O)C2CCN(C(=O)N3CC(C)Oc4ccccc43)CC2)c1 (stereo not given)	none (no result: TSG101-PTAP inh, Rango dissoc inh, Mm-Cpn inhibitor, Rango-impB inh, D3 antag)
O=C(N/N=C/c1cc([N+](=O)[O-])ccc1O)c1cccc(N2CCCC2=O)c1	none
S=C1SCN(Cc2ccccn2)CN1Cc1ccco1	D3 antag -62 (no result: TSG101-PTAP inh)
